# Measurements as given in the supplement of paper PMC8728848.
# Only a selection was taken, and the strongest signals are over-represented in it overall.
# B1: Neuropilin-1 (Homo sapiens), O14786 (protein)
# chain: FKCMEALGMESGEIHSDQITASSQYSTNWSAERSRLNYPENGWTPGEDSYREWIQVDLGLLRFVTAVGTQGAISKETKKKYYVKTYKIDVSSNGEDWITIKEGNKPVLFQGNTNPTDVVVAVFPKPLITRFVRIKPATWETGISMRFEVYGCKITDYPCSGMLGMVSGLISDSQITSSNQGDRNWMPENIRLVTSRSGWALPPAPHSYINEWLQIDLGEEKIVRGIIIQGGKHRENKVFMRKFKIGYSNNGSDWKMIMDDSKRKAKSFEGNNNYDTPELRTFPALSTRFIRIYPERATHGGLGLRMELLGCEVE
# Key:
# Experiment in all cases: glycan array binding signal (z-score within array); higher = stronger binding
# Details in all cases: glycan notation: IUPAC condensed, linker removed
# [1] = target: Fuc(a1-2)Gal(b1-3)GlcNAc(b1-2)Man(a1-3)[Fuc(a1-2)Gal(b1-3)GlcNAc(b1-2)Man(a1-6)]Man(b1-4)GlcNAc(b1-4)GlcNAc
# Outline: (§1)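 Arrays were curated from the Consortium for Functional Glycomics database, 3228 in total, and kept only where the protein sequence was available. Binding is expressed as a within-array Z-score. This score was averaged across arrays of the same protein sequence at different concentrations or buffers and across linkers, and negative values can be read as non-binding.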
# [2] = target: Fuc(a1-2)Gal(b1-4)GlcNAc(b1-2)Man(a1-3)[Fuc(a1-2)Gal(b1-4)GlcNAc(b1-2)Man(a1-6)]Man(b1-4)GlcNAc(b1-4)GlcNAc
# Outline: as §1
# [3] = target: Fuc(a1-2)Gal(b1-4)[Fuc(a1-3)]GlcNAc(b1-2)Man(a1-3)[Fuc(a1-2)Gal(b1-4)[Fuc(a1-3)]GlcNAc(b1-2)Man(a1-6)]Man(b1-4)GlcNAc(b1-4)GlcNAc
# Outline: as §1
# [4] = target: Fuc(a1-2)[Gal(a1-3)]Gal(b1-4)GlcNAc(b1-2)Man(a1-3)[Fuc(a1-2)[Gal(a1-3)]Gal(b1-4)GlcNAc(b1-2)Man(a1-6)]Man(b1-4)GlcNAc(b1-4)GlcNAc
# Outline: as §1
# [5] = target: Fuc(a1-2)[GalNAc(a1-3)]Gal(b1-4)GlcNAc(b1-2)Man(a1-3)[GalNAc(a1-3)[Fuc(a1-2)]Gal(b1-4)GlcNAc(b1-2)Man(a1-6)]Man(b1-4)GlcNAc(b1-4)GlcNAc
# Outline: as §1
# [6] = target: Fuc(a1-3)[Gal(b1-4)]Glc6S
# Outline: as §1
# [7] = target: Fuc(a1-3)[Gal(b1-4)]GlcNAc
# Outline: as §1
# [8] = target: Fuc(a1-3)[Gal(b1-4)]GlcNAc(b1-2)Man(a1-3)[Fuc(a1-3)[Gal(b1-4)]GlcNAc(b1-2)Man(a1-6)]Man(b1-4)GlcNAc(b1-4)GlcNAc
# Outline: as §1
# [9] = target: Fuc(a1-3)[Gal3S(b1-4)]GlcNAc
# Outline: as §1
# Gal(a1-6)Glc = target: Gal(a1-6)Glc
# Outline: as §1
# [10] = target: Gal(b1-3)Gal(b1-4)GlcNAc(b1-2)Man(a1-3)[Gal(b1-3)Gal(b1-4)GlcNAc(b1-2)Man(a1-6)]Man(b1-4)GlcNAc(b1-4)GlcNAc
# Outline: as §1
# [11] = target: Gal(b1-3)[Neu5Ac(a2-6)]GalNAc
# Outline: as §1
# [12] = target: Gal(b1-4)GalNAc(b1-3)[Fuc(a1-2)]Gal(b1-4)GlcNAc
# Outline: as §1
# Gal(b1-4)Glc = target: Gal(b1-4)Glc
# Outline: as §1
# [13] = target: Gal(b1-4)GlcNAc(b1-2)Man(a1-3)[Man(a1-6)]Man(b1-4)GlcNAc(b1-4)GlcNAc
# Outline: as §1
# [14] = target: Gal(b1-4)GlcNAc(b1-3)Gal(b1-4)GlcNAc
# Outline: as §1
# [15] = target: Gal3S(b1-4)[Fuc(a1-3)]Glc
# Outline: as §1
# Gal4S(b1-4)GlcNAc = target: Gal4S(b1-4)GlcNAc
# Outline: as §1
# Gal6S(b1-4)GlcNAc = target: Gal6S(b1-4)GlcNAc
# Outline: as §1
# [16] = target: GalNAc(b1-4)GlcNAc(b1-2)Man(a1-3)[GalNAc(b1-4)GlcNAc(b1-2)Man(a1-6)]Man(b1-4)GlcNAc(b1-4)GlcNAc
# Outline: as §1
# GlcA(b1-6)Gal = target: GlcA(b1-6)Gal
# Outline: as §1
# [17] = target: GlcNAc(a1-4)Gal(b1-4)GalNAc
# Outline: as §1
# [18] = target: GlcNAc(a1-4)Gal(b1-4)GlcNAc(b1-3)Gal(b1-4)GlcNAc
# Outline: as §1
# [19] = target: GlcNAc(b1-2)Man(a1-3)[GlcNAc(b1-2)Man(a1-6)]Man(b1-4)GlcNAc(b1-4)GlcNAc
# Outline: as §1
# [20] = target: Man(a1-3)[Man(a1-6)]Man(b1-4)GlcNAc(b1-4)GlcNAc
# Outline: as §1
# [21] = target: Neu5Ac(a2-3)Gal(b1-3)GalNAc
# Outline: as §1
# [22] = target: Neu5Ac(a2-3)Gal(b1-3)[Fuc(a1-4)]GlcNAc(b1-3)Gal(b1-4)[Fuc(a1-3)]GlcNAc
# Outline: as §1
# [23] = target: Neu5Ac(a2-3)Gal(b1-4)[Fuc(a1-3)]GlcNAc(b1-6)[Gal(b1-3)]GalNAc
# Outline: as §1
# [24] = target: Neu5Ac(a2-6)Gal(b1-4)GlcNAc
# Outline: as §1
binder,measurement,setting,value
B1,glycan array binding signal (z-score),[1],1.14
same,glycan array binding signal (z-score),[2],5.83
same,glycan array binding signal (z-score),[3],4.73
same,glycan array binding signal (z-score),[4],6.43
same,glycan array binding signal (z-score),[5],5.34
same,glycan array binding signal (z-score),[6],0.455
same,glycan array binding signal (z-score),[7],-0.168
same,glycan array binding signal (z-score),[8],10.4
same,glycan array binding signal (z-score),[9],-0.158
same,glycan array binding signal (z-score),Gal(a1-6)Glc,-0.168
same,glycan array binding signal (z-score),[10],6.05
same,glycan array binding signal (z-score),[11],-0.23
same,glycan array binding signal (z-score),[12],-0.281
same,glycan array binding signal (z-score),Gal(b1-4)Glc,-0.292
same,glycan array binding signal (z-score),[13],-0.228
same,glycan array binding signal (z-score),[14],-0.228
same,glycan array binding signal (z-score),[15],0.036
same,glycan array binding signal (z-score),Gal4S(b1-4)GlcNAc,-0.235
same,glycan array binding signal (z-score),Gal6S(b1-4)GlcNAc,-0.225
same,glycan array binding signal (z-score),[16],0.263
same,glycan array binding signal (z-score),GlcA(b1-6)Gal,-0.189
same,glycan array binding signal (z-score),[17],1.27
same,glycan array binding signal (z-score),[18],-0.004
same,glycan array binding signal (z-score),[19],-0.176
same,glycan array binding signal (z-score),[20],-0.133
same,glycan array binding signal (z-score),[21],-0.216
same,glycan array binding signal (z-score),[22],0.065
same,glycan array binding signal (z-score),[23],0.942
same,glycan array binding signal (z-score),[24],-0.254
